Inhibition and outcome data for 45 molecules are collected here from PubChem BioAssay AID1794835 (Parasite Biology Lab, Institute for Biomedicine and …, 2023).

By inhibition is commonly meant the change of the read-out against control, counted positive when it falls.

A short description of the assay: anti-Giardia activity of synthetic compounds – Compounds Australia Scaffold Library subset, 24/48 h, primary screen (AID 1794835).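 On Inhibition: 0% = parasite counts in DMSO vehicle wells.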 The following applies: Giardia lamblia BRIS/91/HEPU/1279 trophozoite counts, imaging, at 10 µM.
[1] abbreviates: measured here: growth inhibition at 24 h, stronger effect = higher value.

Hit rate of the full screen: of about 2,500 compounds, about 45 (2%) were called active. No stated cut-off is given here; in the data, active means inhibition mostly above about 45% (no sharp cut-off); inactive means mostly below about 37%. The full list was thinned out, with actives kept by preference.

Consider `Cc1ccc(CNC(=O)N2CCN(C3=CC4=NCC(C)N4C=N3)CC2)cc1` (stereo unspecified), for which the inhibition (stronger effect = higher value) is 11.9% (inactive) and the inhibition under setting [1] was 18.7%.

In the case of `Fc1ccc(C2=Nc3ccc(Cl)cc3NC(c3cccs3)=N2)cc1`, the call was inactive. In addition, the inhibition under setting [1] came to 23%.

As for `Cc1ccc2c(c1)NC(c1ccc(C)o1)=NC(c1cccs1)=N2`, the inhibition runs as follows: (stronger effect = higher value) 54.6% (active); under setting [1], 15.2%.

In the case of `CCn1c(C2CCN(C(=O)c3ccc(Br)cc3)C2)nc2cccnc21` (stereo unspecified), the inhibition entry is “inactive”.

Regarding `CCCn1c(=O)c(C)nc2cc(-c3noc(-c4cccc(NC(=O)c5ccco5)c4)n3)ccc21`, the inhibition entry is “inactive”.

As to `COc1cc(OC)c(N2CC(C(=O)N3CCc4sccc4C3)CC2=O)cc1Cl` (stereo unspecified), the inhibition result is “inactive”.

For the molecule `O=[N+]([O-])c1ccccc1Sc1nnnn1C1CCOCC1`, the inhibition (stronger effect = higher value) was 8.6% (inactive) and the inhibition under setting [1] came to 6.15%.

On to `C1CCC(Sc2nnc(N3CCOCC3)s2)C1`, for which the inhibition entry is “inactive”.

Consider `O=[N+]([O-])c1cc(F)ccc1Sc1nnc(N2CCOCC2)s1`, for which the inhibition is, setting by setting: (stronger effect = higher value) 60.8% (active); under setting [1], 30.9%.

Turning to `CCCC(=O)Nc1ccc2nc(N3CCCC3)cc(C(=O)O)c2c1`, the inhibition entry is “inactive”.

For the molecule `COc1ccc(CN2CCN(C(=O)c3c(C)oc4c3C3=NCCN3C=N4)CC2)c(OC)c1OC`, the inhibition reads like this: (stronger effect = higher value) 7.4% (inactive); under setting [1], 3%.

With `Cc1ccccc1C(=O)Nc1cnc(N2CCNCC2)c(C(=O)N(C)Cc2ccccc2)c1`, the inhibition is, setting by setting: (stronger effect = higher value) 15.2% (inactive); under setting [1], 10.2%.

`CCC(=O)N1CCC(Oc2ccc(C(=O)N3CCOCC3)cn2)CC1`: the inhibition entry is “inactive”.

With `Cc1nnc2n1CCN(C(=O)c1cc(Br)c[nH]1)C2`, the inhibition entry is “inactive”.

With `COc1cc(N2CCn3c(nc4cc(Cl)ccc43)C2)ccc1NC(=O)COc1ccccc1`, the inhibition result was “inactive”.

For the molecule `COc1c(C)cnc(Cn2cnc([N+](=O)[O-])c2)c1C`, the inhibition is 83% (active) (stronger effect = higher value) and 25.8% under setting [1].

As for `Cc1noc(-c2c(C)sc(C)c2S(=O)(=O)NCc2ccccc2)c1C`, the inhibition (stronger effect = higher value) was 30.5% (inactive).

`Cc1ccc(C(=O)N2CCC(Oc3ncccc3C(=O)N3CCCCC3)C2)c(C)c1` (stereo unspecified): the result was inactive. Also, the inhibition under setting [1] turned out to be 0.6%.

With `Cc1ccc2oc(-c3noc(C(=O)NCC4CCCO4)n3)c(C)c2c1` (stereo unspecified), the molecule was classed as inactive. The molecule further showed an inhibition under setting [1] of 2%.

With `COc1ccc2oc(-c3noc(C(NC(=O)c4ccco4)C(C)C)n3)c(C)c2c1` (stereo unspecified), the inhibition (stronger effect = higher value) is 9.9% (inactive) and the inhibition under setting [1] amounted to 18.3%.

In the case of `COc1ccc2oc(-c3noc(C(=O)NCCN4CCCCCC4)n3)c(C)c2c1`, the inhibition reads like this: (stronger effect = higher value) 56.6% (active); under setting [1], 11.6%.

For `Cc1cccc(-c2nc(Cn3nnc(C(=O)Nc4ccc5c(c4)OCCO5)c3N)c(C)o2)c1`, the inhibition entry was “inactive”.

Turning to `CCOc1ccc(CCNC(=O)c2c(C)oc3c2C2=NCCN2C=N3)cc1OCC`, the inhibition (stronger effect = higher value) was 17.8% (inactive).

On to `CSc1ccc(CCNC(=O)c2ccc3c(c2)nc2n3CCOC2)cc1`, for which the inhibition (stronger effect = higher value) is 12.8% (inactive).

Take `CCOc1ccc(CCNC(=O)c2ccc3c(c2)nc2n3CCOC2)cc1OCC`: the inhibition (stronger effect = higher value) was 79.8% (active) and the inhibition under setting [1] was determined as 27.2%.

Take `Cc1ccc(-c2nc3ccccc3n2Cc2cccc(F)c2)o1`: the inhibition by setting is: (stronger effect = higher value) 16.3% (inactive); under setting [1], 22.1%.

`COc1ccc(C2(C(=O)N3CCC(Cc4nc(-c5ccc(F)cc5)no4)CC3)CC2)cc1`: the call was inactive. Under setting [1], this molecule had an inhibition of 11.4%.

As for `C=CCn1c(SCC(=O)N2CCCCC2)nc2scc(-c3ccco3)c2c1=O`, the inhibition (stronger effect = higher value) is 5.6% (inactive) and the inhibition under setting [1] is 6.8%.

On to `CCCCn1nnnc1CN1CCCC1Cn1cncn1` (stereo unspecified), for which the result was inactive. This molecule also had an inhibition under setting [1] of 2%.

On to `O=C(Nc1ccn(Cc2cccnc2)n1)c1ccc2n[nH]nc2c1`, for which the inhibition result is “inactive”.

For `O=C(Cn1nccc1-c1ccncc1)Nc1ccc(Cl)cc1`, the inhibition result is “inactive”.

As to `O=C(Cc1csc2nc(-c3ccccc3)cn12)NCCc1cccs1`, the molecule was called inactive. In addition, under setting [1], the inhibition worked out at 0.1%.

As to `O=C(Cc1csc2nc(-c3ccccc3)cn12)Nc1ccc(Cl)cc1`, the inhibition (stronger effect = higher value) was 67.7% (active) and the inhibition under setting [1] was 47.6%.

For the molecule `Cc1oc(-c2cccs2)nc1Cn1cccn1`, the inhibition entry is “inactive”.

On to `O=C(Cc1noc(-c2ccoc2)n1)NC1CCCCC1`, for which the inhibition is, setting by setting: (stronger effect = higher value) 3.1% (inactive); under setting [1], 4.9%.

`Cc1ccc(C)c(-c2cc3c4nn(CC(=O)N(C)c5ccc(F)cc5)c(=O)n4ccn3n2)c1`: the inhibition (stronger effect = higher value) is 96.3% (active) and the inhibition under setting [1] was determined as 79.6%.

Turning to `Cc1ccc(CNC(=O)c2ccc3nn(CC(=O)N(C)c4ccccc4)c(=O)n3c2)cc1`, the inhibition result was “inactive”.

For `O=C(Cn1nc2c3cc(-c4ccccc4)nn3ccn2c1=O)N1CCCc2ccccc21`, the inhibition result was “inactive”.

In the case of `O=S(=O)(Cc1ccc(C(F)(F)F)cc1)Cc1noc(C2CC2)n1`, the result was inactive. For the same molecule, the inhibition under setting [1] came out at 12.6%.

`CCc1nccn1CC1CCCN1` (stereo unspecified): the molecule was classed as inactive. In addition, the inhibition under setting [1] turned out to be 0.2%.

Consider `Cc1ccc(N2C(=O)N[C@@H]3C[C@]2(C)Oc2c(O)cc(C(C)(C)C)cc23)cc1C`, for which the inhibition result was “inactive”.

On to `Cc1c(-c2nc(-c3ccccc3)no2)nnn1-c1cccc(Cl)c1`, for which the inhibition entry was “inactive”.

As to `Cc1ccc(C)c(NC(=O)Cc2nc(Cn3cnc([N+](=O)[O-])c3)cs2)c1`, the inhibition (stronger effect = higher value) is 59.9% (active) and the inhibition under setting [1] stood at 8.45%.

In the case of `CN(C)C(=O)Cc1nc(CN2CCc3c(ncn3C)C2)cs1`, the result was inactive. Also, the inhibition under setting [1] was 1.4%.

Consider `Cc1ccc(NC(=O)Cc2nc(-c3ccc4c(c3)CC(=O)N4C)cs2)cc1`, for which the inhibition is, setting by setting: (stronger effect = higher value) 10% (inactive); under setting [1], 9.8%.
